This is an account of results in PubChem BioAssay (NCI).

About 79,000 compounds went through this panel and 15% of them were active in at least one assay; those are over-represented in the sample as a whole. The source made the active and inactive calls. No stated cut-off is given here; in the data, active means growth inhibition above about 70%; inactive means the rest.

The nature of one assay: NCI Yeast Anticancer Drug Screen. Data for the sgs1 mgt1 strain (AID 161).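 Further: 0% = growth of cultures given vehicle only.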 The note with it: S. cerevisiae sgs1 mgt1 strain, at 50.0 µM, hits give high values. Put shortly:
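Compounds are added to genetically altered yeast, and growth is compared with cultures given vehicle alone to give percent inhibition.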
Consider `COc1c(OCC(O)CN2CCCCC2)c2c(C)coc2c2ccoc12` (stereo not drawn), for which the growth inhibition is 16.1% (inactive).
The same measure, in the same setting: the value for `O=C(CCN1CCOCC1)Nc1ccc(F)cc1F` was -3.15% (inactive); that for `CC(C)(Oc1ccc2c(=O)cc(-c3ccc(Cl)cc3)oc2c1)C(=O)Nc1c(Cl)cccc1Cl` was 6.45% (inactive).
Still for that read-out and setting: the value for `COc1ccc(C2=C(Cl)c3cc(OC)c(OC)cc3C2Cl)cc1OC` (stereo not drawn) was 21.9% (inactive); that for `CC(=O)Oc1cccc2ccccc12` was 1% (inactive).
With `O=C(Nc1cccc(O)c1)OC1CCCCC1`, the growth inhibition was 25.2% (inactive).
Consider `O=C(c1ccco1)N(C(=S)N1CCN(c2ccccc2)CC1)C1CCCCC1`, for which the growth inhibition is 26.4% (inactive).
Same read-out and setting: for `CS/C(c1ccccc1)=[N+](/C)[O-]` the value was 17.3% (inactive); for `CCN(CC)c1ccccc1S(=O)(=O)O`, 2.9% (inactive).
As to `Clc1ccc(/C=C/c2nc3ccccc3s2)cc1Cl`, the growth inhibition is 3.1% (inactive).
On the same count and under the same terms, the value for `O=C(O)/C=C\c1cc2c(cc1[N+](=O)[O-])OCO2` was -4.2% (inactive).
On the same count and under the same terms, the value for `CCN(Cc1cc(Nc2ccnc3cc(Cl)ccc23)ccc1O)C(=O)N1CCN(C)CC1` was 20.5% (inactive); that for `C(=C\c1ccccn1)/c1ccc(/C=C/c2ccccn2)cc1` was 8.3% (inactive); that for `COC(=O)c1nc2c(N)nc(-c3ccccc3)nc2nc1N` was 23.1% (inactive).
On the same count and under the same terms, the value for `O=C=Nc1ccc(Cc2ccc(N=C=O)cc2)cc1` (tested in a mixture with another compound) was -12.2% (inactive); that for `Cc1ccccc1N(CC1CO1)CC1CO1` (stereo not drawn) was -20.8% (inactive); that for `COc1cc2c3c(c1)SC(C)C(=O)N3CCN2` (stereo not drawn) was 2.55% (inactive).
With `Cc1cccc(N=C(Nc2cccc(C)n2)Nc2cccc(C)n2)n1`, the growth inhibition was 35.6% (inactive).
With `CCOC(=O)COc1cc2c(cc1C(C)c1cc(OC)c(OC)c(OC)c1)OCO2` (stereo not drawn), the growth inhibition is 10.3% (inactive).
On the same count and under the same terms, for `O=C(N/C(=C\c1ccccc1[N+](=O)[O-])c1nc2ccccc2[nH]1)c1ccccc1` the value was 1.2% (inactive).
Regarding `Oc1ccc(C=NCCN=Cc2ccc(O)cc2)cc1`, the growth inhibition was -14.8% (inactive).
On the same count and under the same terms, the value for `NC(=O)NC(c1ccc(O)cc1)c1cc2c(cc1O)OCO2` (stereo not drawn) was -11.8% (inactive); that for `C/C(=N/C(=O)NN)c1ccc(Cl)cc1` was 42.9% (inactive).

The next assay in a line: NCI Yeast Anticancer Drug Screen. Data for the cln2 rad14 strain (AID 165).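 Further: 0% = growth equal to vehicle treated cultures.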 The note with it: S. cerevisiae cln2 rad14 strain, at 50.0 µM, hits give high values. Put shortly:
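Yeast carrying cln2 and rad14 alterations (cell cycle control and DNA damage repair) were exposed to compounds. Growth inhibition was measured against vehicle-treated controls.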
Turning to `CCN(/N=C1\CC2C=CCN(C2)C(=O)Cc2c1[nH]c1ccccc21)S(=O)(=O)c1ccc(C)cc1` (stereo not drawn), the growth inhibition is 23.6% (inactive).
On the same count and under the same terms, for `O=C(O)C1CCCCC1C(=O)O.[NH-]C1CCC1.[NH2-].[Pt+2]` (stereo not drawn) the value was 99.3% (active); for `COC(=O)CCCN1C(=O)c2ccccc2C1=O`, -69.8% (inactive); for `COC(=O)N/N=C/c1ccc(NC(C)=O)cc1`, -75.6% (inactive).
Consider `O=C1c2cc(Cl)ccc2OCC1Cl` (stereo not drawn), for which the growth inhibition was -25.6% (inactive).
Same read-out and setting: the value for `O=C1C(Cl)N(c2ccc(Cl)cc2Cl)C1c1c[nH]c2ccccc12` (stereo not drawn) was 3.05% (inactive); that for `CCOC(=O)CNc1nnnn1C1OC(CO)C(O)C1O` (stereo not drawn) was 11.7% (inactive); that for `Cc1cc(-c2ccccc2)c(C#N)c(=O)[nH]1` was -14.8% (inactive).
Still for that read-out and setting: the value for `COc1ccc(C(=O)N/N=C/c2ccccc2)cc1` was 6.85% (inactive); that for `CCCC=NCCCC` was -67% (inactive); that for `CCOP(=O)(OCC)/C(C#N)=C\c1ccc(N(C)C)cc1` was -13.7% (inactive).
Still for that read-out and setting: for `Nc1ccc(Cl)cc1[N+](=O)[O-]` the value was 25.1% (inactive); for `C[C@@]12C[C@@H](c3ccccc3O1)N1CCCSC1=N2`, 32.8% (inactive).
`c1ccc2c(C3CO3)c3ccc4ccccc4c3cc2c1` (stereo not drawn): the growth inhibition was 98.8% (active).
Still for that read-out and setting: the value for `Cc1cccc(C)c1NC(=O)C(=O)Cc1nc2ccccc2s1` was -4.45% (inactive).
In the case of `CC(=O)[C@@]1(O)CC[C@H]2[C@@H]3C[C@H](C)C4=CC(=O)CC[C@]4(C)[C@H]3[C@@H](O)C[C@@]21C`, the growth inhibition is -36.2% (inactive).
On the same count and under the same terms, the value for `C#[N+]CCOP(=O)(OCC1OC(n2cc(C)c(=O)[nH]c2=O)CC1N=[N+]=[N-])O[C@H]1CC[C@@]2(C)C(=CC[C@H]3[C@@H]4CC[C@H](C(C)CCCC(C)C)[C@@]4(C)CC[C@@H]32)C1` (stereo partly drawn) was 3.05% (inactive).
Same read-out and setting: the value for `COc1c(OCC(O)CN2CCCCC2)c2c(C)coc2c2ccoc12` (stereo not drawn) was 9.25% (inactive); that for `O=C(CCN1CCOCC1)Nc1ccc(F)cc1F` was 7.25% (inactive); that for `CC(C)(Oc1ccc2c(=O)cc(-c3ccc(Cl)cc3)oc2c1)C(=O)Nc1c(Cl)cccc1Cl` was -14.9% (inactive).
The same measure, in the same setting: the value for `COc1ccc(C2=C(Cl)c3cc(OC)c(OC)cc3C2Cl)cc1OC` (stereo not drawn) was 26.9% (inactive).
As for `CC(=O)Oc1cccc2ccccc12`, the growth inhibition is -109% (inactive).
Take `O=C(Nc1cccc(O)c1)OC1CCCCC1`: the growth inhibition was -18.1% (inactive).
Same read-out and setting: the value for `O=C(c1ccco1)N(C(=S)N1CCN(c2ccccc2)CC1)C1CCCCC1` was 36% (inactive).
Same read-out and setting: for `CS/C(c1ccccc1)=[N+](/C)[O-]` the value was -1% (inactive).
With `CCN(CC)c1ccccc1S(=O)(=O)O`, the growth inhibition was -42.9% (inactive).
Regarding `Clc1ccc(/C=C/c2nc3ccccc3s2)cc1Cl`, the growth inhibition was 9.95% (inactive).
Same read-out and setting: for `O=C(O)/C=C\c1cc2c(cc1[N+](=O)[O-])OCO2` the value was -12.2% (inactive).
Same read-out and setting: for `CCN(Cc1cc(Nc2ccnc3cc(Cl)ccc23)ccc1O)C(=O)N1CCN(C)CC1` the value was 15.8% (inactive); for `C(=C\c1ccccn1)/c1ccc(/C=C/c2ccccn2)cc1`, -26.8% (inactive); for `COC(=O)c1nc2c(N)nc(-c3ccccc3)nc2nc1N`, 11.3% (inactive).
Still for that read-out and setting: the value for `O=C=Nc1ccc(Cc2ccc(N=C=O)cc2)cc1` (tested in a mixture with another compound) was 8.95% (inactive); that for `Cc1ccccc1N(CC1CO1)CC1CO1` (stereo not drawn) was -19% (inactive); that for `COc1cc2c3c(c1)SC(C)C(=O)N3CCN2` (stereo not drawn) was 10.2% (inactive).
For `Cc1cccc(N=C(Nc2cccc(C)n2)Nc2cccc(C)n2)n1`, the growth inhibition is 36.9% (inactive).
The same measure, in the same setting: for `CCOC(=O)COc1cc2c(cc1C(C)c1cc(OC)c(OC)c(OC)c1)OCO2` (stereo not drawn) the value was 18.1% (inactive); for `O=C(N/C(=C\c1ccccc1[N+](=O)[O-])c1nc2ccccc2[nH]1)c1ccccc1`, -1.15% (inactive).
On the same count and under the same terms, the value for `Oc1ccc(C=NCCN=Cc2ccc(O)cc2)cc1` was -24.2% (inactive); that for `NC(=O)NC(c1ccc(O)cc1)c1cc2c(cc1O)OCO2` (stereo not drawn) was -36.8% (inactive).
Same read-out and setting: for `C/C(=N/C(=O)NN)c1ccc(Cl)cc1` the value was 2.35% (inactive).
